The text below walks through data of PubChem BioAssay AID686934 (National Center for Advancing Translational Sciences (NCATS), 2013).

Results filed as inconclusive are left out. The source made the active and inactive calls. Calls come from the whole dose curve; as a rule, active = well fitted curve in the direction sought with a large enough effect; inconclusive = small, poorly fitted or top-dose-only effect, or another doubt; inactive = no such curve, though single readings can be large or run the other way.

A short description of this test: qHTS screen for small molecules that inhibit ELG1-dependent DNA repair: SAR in Cell-Based Luciferin Counter Assay. Conditions: cell-based luciferase counter-screen, luminescence; series mostly up to 45.7 µM. The text has this: Cancer cells divide rapidly compared to normal cells in the body. During cell division, cancer cells need to duplicate their genome by DNA replication. The failure of genome duplication leads to cancer cells' death. Therefore, inhibitors of DNA replication could specifically kill cancer cells. Based on this concept, many chemotherapeutic agents were developed and have been used to treat cancer patients. However, there are a limited number of agents available in the clinical setting, and some of those that do exist have low efficacy and severe side effects. Therefore, if we can find the compounds that effectively block DNA replication either by directly damaging DNA or by inhibiting other cellular mechanisms, the options for cancer treatment will be broadened. With this in mind, we developed a quantitative high-throughput ELG1-luciferase reporter gene assay. Small molecules that specifically block ELG1 function in response to DNA damage can be identified by monitoring the suppression of luciferase activity. Since ELG1 defines a pathway for repairing DNA damage, agents blocking ELG1 function can be used to sensitize cancer cells to chemotherapeutic agents whose mechanism of action involves the induction of DNA damage. This assays is a counterscreen, that is more specifically, a cell-based luciferase assay following treatment with putative ELG1 antagonists to eliminate luciferase enhancers/inhibitors NIH Molecular Libraries Probe Production Network [MLPCN] NIH Chemical Genomics Center [NCGC] MLPCN Grant: R03 MH092164 Assay Provider: Kyungjae Myung, NHGRI, NIH
3 uL of substrate reagent will be pipetted into each well in 1536-well white, solid-bottom plates using a FRD dispenser, followed by addition of 23 nL of DMSO or compounds by pintool. After compound addition, 1 µL of luciferase will be added into the wells. The plates will be read in a ViewLux CCD-based plate reader.
(In general: Quantitative high-throughput screening tests each substance at several concentrations.)
Take `COc1ccccc1/C=C/c1nc2ccccc2s1`: the result was inactive.

Consider `O=C1/C(=C/c2ccc(O)c(O)c2)Oc2ccccc21`, for which the compound was called inactive.

In the case of `COc1ccc(-c2cnc(-c3cccnc3)o2)cc1`, the call was inactive.

Turning to `O=C(Nc1ccccn1)c1sc2ccc([N+](=O)[O-])cc2c1Cl`, the outcome was inactive.

For the compound `COc1ccc(OC)c(-c2nnc3n2N=C(c2ccc(OC)c(OC)c2)CS3)c1`, the compound was classed as inactive.

On to `Cc1ccnc(NC(=S)N2CCN(c3ccc(N)cc3)CC2)c1`, for which the result was inactive.

On to `CN(C)c1cccc(-c2nnc(N3CCC(C(N)=O)CC3)s2)c1`, for which the call was inactive.

For the compound `CC(C)C(=O)SCCCCCCC(=O)Nc1nc(-c2ccccc2)cs1`, the result was inactive.

For the compound `Oc1cc2cc(-c3csc(-c4ccc(F)cc4)n3)cc3c2n1CCC3`, the compound was classed as inactive.

With `COc1ccccc1/C=C/c1nc2ccccc2o1`, the compound was classed as inactive.

With `CC(=O)Oc1ccc(-c2nc(-c3ccccc3)no2)cc1`, the result was inactive.

In the case of `Cc1cc2ncc(-c3ccccc3)nc2cc1C`, the compound was called inactive.

With `CNC(=O)c1cc(-c2cccs2)on1`, the compound was called inactive.

Consider `CC(=O)Nc1sc2c(c1-c1nc3ccccc3s1)CCCNC2`, for which the result was inactive.

With `Cc1ccc2c(c1)C/C(=C/c1ccc(N(C)C)cc1)C2=O`, the compound was called inactive.

Regarding `O=C(c1cc2ccccc2[nH]1)c1cc2cc(O)ccc2[nH]1`, the compound was classed as inactive.

As for `O=S(=O)(c1c(F)cccc1F)N1CCN(S(=O)(=O)c2c(F)cccc2F)CC1`, the outcome was inactive.

As for `O=C(COc1ccccc1Cl)Nc1ccc(-c2nc3ccccc3s2)cc1`, the outcome was inactive.

Consider `COc1cccc2oc(-c3ccccc3)cc(=O)c12`, for which the call was inactive.

For `O=c1[nH]c(-c2ccc(-c3cccc(Cl)c3)o2)nc2ccccc12`, the compound was classed as inactive.

With `CC(=O)Nc1ccc(/C=C/c2sc3ccccc3[n+]2CCCCI)cc1`, the outcome was inactive.

On to `CC(=O)OCC1=C[C@H]2[C@@H]3C(C)(C)[C@]3(OC(C)=O)C[C@@H](C)[C@]2(O)[C@@H]2C=C(C)C(=O)[C@@]2(O)C1`, for which the outcome was inactive.

Regarding `CCCC(=O)Oc1ccc2[nH]c(C(=O)c3cc4ccccc4[nH]3)cc2c1`, the compound was called inactive.

As to `O=c1[nH]c(=O)n([C@@H]2O[C@H](CO)[C@@H](O)[C@H]2O)cc1F`, the outcome was inactive.

Take `CN(C)c1ccc(/C=C2\C=Cc3ccccc32)c(F)c1`: the compound was classed as inactive.

Take `COc1cccc([C@@H]2Oc3ccc(OC)cc3C(=O)[C@H]2OC(=O)NS(=O)(=O)c2ccc(C)cc2)c1`: the compound was classed as inactive.

For the compound `Cc1noc(C)c1-c1ccc2ncnc(NCc3ccc(F)c(F)c3)c2c1`, the result was inactive.

Turning to `COc1cccc2c1C(=O)/C(=C\c1ccc(N(C)C)cc1)C2`, the compound was classed as inactive.

For `CN(C)c1ccc(N=Nc2ccc(/C=C/c3ccnc4ccccc34)cc2)cc1`, the call was inactive.

As to `Oc1ccc(CCc2ccccc2F)c2cccnc12`, the compound was called inactive.

With `O=C(NC1CCCC1)c1cc(-c2cccs2)on1`, the result was inactive.

For the compound `CN(C)c1cccc(-c2ccnc(N3CCC(C(N)=O)CC3)n2)c1`, the compound was called inactive.

`CN(C)c1ccc(/C=C2\CCc3ccccc32)cc1`: the compound was called inactive.

Consider `COc1ccc(-c2coc3cc(O)cc(O)c3c2=O)cc1`, for which the outcome was inactive.

As for `COC(=O)Nc1nc2ccc(C(=O)c3cccs3)cc2[nH]1`, the call was inactive.

In the case of `Nc1ccc2cccnc2c1`, the compound was called inactive.

Consider `CN(Cc1ccco1)c1ncnc2ccc(-c3cccc(Cl)c3)cc12`, for which the result was inactive.

Consider `Cc1ccc2nc3sc(C(=O)NCc4ccco4)cc3cc2c1`, for which the result was inactive.

For `Cc1nc(Nc2nc3ccccc3o2)nc2c1CCCC2`, the compound was called inactive.

On to `ICC[n+]1csc2ccccc21`, for which the compound was classed as inactive.
